The list is not random: actives were taken first. Their share in the collection is about 7.6%.
p53 reactivation: qHTS assay for re-activators of p53 using a Luc reporter | hit rate 0.063% among 320,000 | Potency, µM (doses to about 92.2 µM), inactives show at the highest dose activity change, positive = activation, hits mostly activators | H1299 p53-A138V BP100-luciferase reporter, luminescence, 24 h; also: potency is read from the fitted curve at half-maximal effect; % of control where 0% means no effect; nearly all actives have a fitted effect of over 45% in size
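p53-null H1299 cells stably carrying temperature-sensitive p53-A138V and a BP100-luciferase reporter were pinned with compounds (4-point, 1:5 series) and held 24 hrs at 37 deg C. Luminescence was read 10 min after detection reagent.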
BRCA1 expr act: qHTS Assay to Identify Small Molecule Activators of BRCA1 Expression; MCF7-BRCA1-FFLuc reporter, luminescence, 48 h; response scale: scaled: vehicle 0%, 10 µM genistein 100%; Potency, µM (highest dose often 46.1 µM), inactives show at the highest dose activation, hits mostly activators; hit rate 1.1% among 380,000; also: potency is read from the fitted curve at half-maximal effect; nearly all actives have a fitted effect of over 80% in size
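Using MCF7 cells harboring a BRCA1 firefly luciferase reporter, plated 2 h before compound pinning, the screen measured luminescence after 48 h incubation. Responses were normalized to DMSO and 10 microM genistein, then fitted for concentration-effect.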
VP16 counter: VP16 counterscreen qHTS for inhibitors of ROR gamma transcriptional activity; Drosophila S2 Gal4-VP16 UAS-luciferase, luminescence, 20 h; Potency, µM (top dose mostly 53.6 µM), without a hit: at the highest dose activity, negative = inhibition, usual class: inhibitors; hit rate 3.5% among 310,000; AID 2546, 2010;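 also: Gal4-VP16 expression switched on by copper sulfate through the metallothionein promoter; potency is read from the fitted curve at half-maximal effect; % is scaled to controls: 0 for no effect and ±100 for the full control effect; nearly all actives have a fitted effect of over 50% in size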
RORg inh: qHTS for inhibitors of ROR gamma transcriptional activity; Potency, µM (titrated, usually from 53.6 µM), inactives show at the highest dose activity change, negative = inhibition, usual class: inhibitors; Nuclear receptor ROR-gamma (Mus musculus), P51450; Drosophila S2 Gal4-RORgamma UAS-luciferase reporter, 20 h; hit rate 5.4% among 310,000; AID 2551, 2010; also: potency is read from the fitted curve at half-maximal effect; % is scaled to controls: 0 for no effect and ±100 for the full control effect; nearly all actives have a fitted effect of over 60% in size
Target sequence (P51450 whole entry, looked up, the tested form may be a part): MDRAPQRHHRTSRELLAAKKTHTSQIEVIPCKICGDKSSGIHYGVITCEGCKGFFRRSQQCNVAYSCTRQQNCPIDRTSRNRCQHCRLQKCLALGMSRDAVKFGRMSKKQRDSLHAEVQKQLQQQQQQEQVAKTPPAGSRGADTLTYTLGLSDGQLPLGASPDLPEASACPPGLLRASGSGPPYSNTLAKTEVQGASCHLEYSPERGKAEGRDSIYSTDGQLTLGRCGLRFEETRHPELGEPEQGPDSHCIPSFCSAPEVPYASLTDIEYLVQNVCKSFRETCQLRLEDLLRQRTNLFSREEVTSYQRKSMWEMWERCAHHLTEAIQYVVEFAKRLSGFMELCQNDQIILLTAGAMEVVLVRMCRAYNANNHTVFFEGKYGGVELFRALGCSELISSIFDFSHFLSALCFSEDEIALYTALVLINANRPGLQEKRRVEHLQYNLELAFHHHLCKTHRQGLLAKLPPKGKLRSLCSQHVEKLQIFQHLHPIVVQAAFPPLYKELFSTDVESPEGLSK
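In this cell-based reporter format, copper sulfate (700 uM final) drives Gal4–ROR gamma fusion expression from a metallothionein promoter in Drosophila Schneider cells; compounds preincubated 1 hr, reporter read after 20 hr at ambient temperature.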
ELG1 repair inh: qHTS screen for small molecules that inhibit ELG1-dependent DNA repair in human embryonic kidney (HEK293T) cells expressing luciferase-tagged ELG1. HEK293T ELG1-luciferase reporter, luminescence, 16 h; DNA damage induced by 5-fluorouridine. Potency, µM (highest dose often 46.1 µM), inactives show at the top dose activity change, negative = inhibition, usual class: inhibitors. hit rate 2.3% among 330,000. AID 504467, 2011; also: potency is read from the fitted curve at half-maximal effect; % is scaled to controls: 0 for no effect and ±100 for the full control effect; nearly all actives have a fitted effect of over 55% in size
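5-Fluorouridine DNA damage + compound/DMSO, 2,000 cells/well, 16 h, 37 °C/5% CO2. ONE-Glo, 30 min RT, luminescence. Readout = decrease in reporter signal.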
Giardia kill: Small Molecules that selectively kill Giardia lamblia: qHTS. activity change, % at 7.66 µM, hits read low. hit rate 0.15% among 340,000. Giardia lamblia trophozoite viability; in the data active = activity change below about -80%; inconclusive = between about -30% and that limit;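 also: parasites exposed to compound for two days anaerobically before the ATP read; % is scaled to controls: 0 for no effect and ±100 for the full control effect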
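Giardia trophozoites, 100 cells per well, were exposed to compounds for 48 hrs at 37 deg C under anaerobic conditions; viability was then read as ATP content by bioluminescence after 15-30 min at room temperature.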
Numbers without * were called inactive; ? = inconclusive; . = not tested or not shown; [ ] = another dose, or the depositor's remark. Unless noted, calls follow the shape of the dose curve; as a rule, active = well fitted curve in the direction sought with a large enough effect; inconclusive = small, poorly fitted or top-dose-only effect, or another doubt; inactive = no such curve, though single readings can be large; an effect the other way counts as inactive or inconclusive.

SMILES	p53 reactivation	BRCA1 expr act	VP16 counter	RORg inh	ELG1 repair inh	Giardia kill
COCc1c(C#N)c(NCc2cc(OC)c(OC)c(OC)c2)nc(C)c1[N+](=O)[O-]	-6%	-47%	?	?	16µM*	-11
COc1ccc(-c2nnc(NC(=O)CSc3ccc(C)cc3)s2)cc1OC	7%	-5%	0%	-5%	7%	-1
COc1ccc(CCNC(=O)CCCCn2c(=O)c3ccccc3n(CC(=O)Nc3ccc(C)cc3C)c2=O)cc1OC	.	3%	.	.	.	.
CCc1nc2c(OCc3ccc(C#N)cc3)cccn2c1N(C)C(=O)c1ccco1	.	6%	.	.	.	.
O=[N+]([O-])c1cccc(C(=Nc2ccccc2)NO)c1	-8%	-1%	0%	17%	-4%	-8
CC1(C)CC(=O)C([C@H]2C3=C(CC(C)(C)CC3=O)Oc3ccccc32)C(=O)C1	.	.	0%	18%	.	.
CCCSc1nc(=S)n(Cc2ccccc2)c(C)c1C(C)=O	-4%	0%	?	14µM*	?	-17
COC(=O)c1ccc(C(=O)OC)c(-n2c(=O)c3ccccc3c3ccccc3c2=O)c1	5%	-92%	?	10µM*	?	11
Cc1cc(NCc2ccccn2)n2nc(C)c(-c3ccc(Cl)cc3)c2n1	-2%	-78%	0.71µM*	0.063µM*	26µM*	-9
CN(C(=O)c1ccc(NC(=O)Cc2ccc(NC(=O)C3CCN(C(=O)c4ccccc4)CC3)cc2)cc1)C1CCCC1	.	-2%	.	.	.	8
COC(=O)[C@@]1(Sc2ccc(C)cc2)CC(=O)N(C(=O)C2CC2)[C@@H]1c1ccccc1	.	7%	.	.	.	.
O=C(/C=C/c1ccc(OCCCF)cc1)N1CCOCC1	13%	10µM*	7%	-5%	?	-5
Cc1ccsc1/C=N\NC(=O)c1n[nH]c2c1CCC2	18%	-64%	7.1µM*	4µM*	?	-28
Nc1c(C(=O)Nc2ccc3c(c2)OCCO3)nnn1CCc1ccccc1	?	65%	13%	?	?	-8
Cc1cccc(N2CN(Cc3ccco3)CNC2=S)c1	-10%	0%	?	11µM*	37%	2
O=C(COc1ccccc1)Nc1ncn[nH]1	12%	30%	-12%	-1%	?	-13
CCN(CC)c1ccc(/C=N/N(c2ccccc2)c2ccccc2)c(O)c1	-13%	-46%	?	?	-12%	-25
O=C1CCc2cc(S(=O)(=O)NCc3ccccc3)cc3c2N1CC3	4%	-1%	.	.	7%	2
O=C1C(Cl)=C(N2CCOCC2)C(=O)N1c1cccc(C(F)(F)F)c1	.	-6%	?	?	-4%	-16
COc1cccc(C(=O)N(C)C(C)c2nc3ccccc3s2)c1 (configuration not stated)	-3%	9%	15%	-3%	-7%	1
Cc1ccc(-c2[nH]n3c(=O)c4c(nc3c2C)CCCC4)cc1	12%	12%[1.84 µM]	-12%	-1%	23%	1
CC(=O)c1sc(NC(=O)c2ccc3c(c2)OCO3)nc1C	27%	2.5µM*	-6%	-19%	?	2
Cc1ccc(C(=O)N/N=C/C=C/c2ccccc2)cc1	3%	18%	7.9µM*	3.2µM*	-9%	8
CCOC(=O)c1cnn(-c2cc(C(C)(C)C)nc3c(-c4ccccc4)c(C)nn23)c1N	0%	8%	1%	-22%	4%	19
CNCc1cc(Cl)cc(OC)c1OC(C)C	-8%	25%	-4%	10%	-2%	-5

Screening results deposited in PubChem by National Center for Advancing Translational Sciences (NCATS).
